# Hits are enriched below; roughly 4.7% of the tested compounds scored in any of these assays.
# D1 antag – blocks dopamine activation of the human D1 receptor; activity change, negative = inhibition, % at 10 µM; P21728; 3.2% of 360,000 active; AID 504652; HEK293 TREx D1 cells, calcium flux, dopamine EC80; stronger effect = lower value; in the data active means activity change below about -30%; further: on the % scale 0 is the no-effect control and ±100 the full control effect
# Target sequence (P21728 whole entry, looked up): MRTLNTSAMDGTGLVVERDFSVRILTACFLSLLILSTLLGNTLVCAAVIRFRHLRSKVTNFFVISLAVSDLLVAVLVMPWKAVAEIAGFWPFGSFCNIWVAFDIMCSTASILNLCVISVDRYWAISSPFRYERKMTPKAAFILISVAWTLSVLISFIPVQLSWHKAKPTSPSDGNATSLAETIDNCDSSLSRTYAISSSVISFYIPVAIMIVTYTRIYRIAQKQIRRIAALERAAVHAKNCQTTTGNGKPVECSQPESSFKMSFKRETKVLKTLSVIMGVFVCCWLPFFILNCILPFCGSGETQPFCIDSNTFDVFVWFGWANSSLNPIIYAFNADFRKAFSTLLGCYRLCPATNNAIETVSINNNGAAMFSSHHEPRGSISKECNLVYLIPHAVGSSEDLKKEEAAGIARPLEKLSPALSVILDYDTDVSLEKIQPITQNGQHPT
#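 After overnight tetracycline induction at 30 C, force-coupled D1 HEK293 cells took up a no-wash calcium dye at room temperature. Compounds were added and monitored 180 s, and the response to EC80 dopamine was then recorded.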
# TRHR PAM – allosterically enhances the human TRH receptor; enhancement, % at 2 µM; 0.66% of 360,000 active; P34981; TRHR cells, fluo-8 calcium fluorescence, EC20 TRH enhancement; in the data active means enhancement above about 30%; further: 0% is about no effect
#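 Enhancer read-out: after compound pinning and an initial kinetic agonist-mode read, an EC20 of TRH (10 nM final) was injected and fluo-8 calcium signal (Ex 480/Em 530) followed at 1 s/cycle for 100 cycles in TRHR-expressing cells.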
# D1 potentiator – human D1 dopamine receptor positive modulation; 0.036% of 360,000 active; HEK293 TREx D1 cells, calcium flux, dopamine EC20 potentiation; P21728; potentiation, % at 10 µM; in the data active means potentiation above about 30%; further: 0% is about no effect
# D1 ag – activates the human D1 dopamine receptor; P21728; HEK293 T-REx D1 cells, calcium flux, agonist mode; activation, % at 2 µM; 1% of 360,000 active; AID 504660; further: 0% is about no effect
#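 Inducible HEK293 T-REx D1 cells, force-coupled to calcium signalling, were plated at 4000 cells/well with tetracycline and held overnight at 30 C. After no-wash calcium dye loading, compound-evoked calcium rise over 180 s flagged agonists.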
# TRHR agonist – activates the human TRH receptor; P34981; TRHR cells, calcium flux fluo-8, FDSS agonist mode; activation, % at 2 µM; 0.18% of 360,000 active; further: 0% is about no effect
#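 In this calcium-flux screen, cells bearing human TRHR are dye-loaded with fluo-8, baselined for 10 cycles, then exposed to library compounds; positive kinetic calcium responses during the agonist phase mark hits, with TRH as control.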
# The depositor's hits bear a star; x = not tested or not shown. Unless noted, no stated cut-off is given here; in the data, active means activation above about 30%; inactive means the rest.
SMILES,D1 antag,TRHR PAM,D1 potentiator,D1 ag,TRHR agonist
CN(C)C1=NC[C@H](Cc2ccccc2)N1CC1CCCCCC1,0.5,2.1,-6.0,3.1,0.4
CCCOc1ccc(NC(=O)CC2C(=O)N(c3cccc(C)c3)C(=O)N2CCc2ccncc2)cc1 (stereo unspecified),0.5,3.1,-2.6,0.5,-0.1
NCCOc1ccc(C23CC4CC(CC(C4)C2)C3)cc1,55.9,2.7,35.9*,126.7*,0.3
CCOc1ccc2cc(-c3nnc(Nc4ccccc4F)s3)c(=O)oc2c1,6.2,23.4,3.2,6.1,2.0
CN(C)c1ccc(CNC(=O)CN(C)S(=O)(=O)c2cccc3cccnc23)cc1,-66.0*,7.2,x,0.0,1.1
CC(=O)NS(=O)(=O)c1ccc(NC(=O)c2ccc(-n3nc(C)cc3C)cc2)cc1,-7.4,2.0,9.2,3.0,0.9
CCCCC(=O)Nc1nc2c(s1)COc1ccccc1-2,14.2,4.8,-1.9,10.5,0.7
O=C(NCCCCc1ccccc1)c1ccccc1,-19.5,-3.4,-3.5,1.2,-1.3
O=C(CSC(=S)N1CCCC1)N(Cc1nnc(-c2ccccc2Cl)o1)C1CC1,-66.9*,-0.9,x,5.3,0.1
COC(=O)c1nc(NC(=O)c2ccc(Br)cc2)n[nH]1,0.8,0.4,-2.6,-0.2,0.0
Cc1cc(O)cc(C)c1NS(=O)(=O)c1ccc2ccccc2c1,-1.1,-3.2,-5.3,2.8,0.3
N#Cc1ccccc1NC(=O)C(=O)NCC(c1cccnc1)N1CCc2ccccc21 (stereo unspecified),-5.3,-4.5,-0.1,2.7,0.0
CCOc1ccccc1N1CCN(Cc2cn[nH]c2-c2ccc(F)cc2)CC1,57.5,3.3,4.5,42.8*,0.5
CC(C)N(Cc1ccccc1)S(=O)(=O)c1ccc(N2CCCCS2(=O)=O)cc1,-12.4,-1.4,0.3,4.9,-0.5
S=C(Nc1ccc2c(c1)OCO2)NC1CCN(Cc2ccccc2)CC1,-37.7*,-2.1,-12.2,9.2,0.1
CCn1nc(C)cc1C(=O)OCC(=O)c1ccc(Cl)cc1,-63.4*,0.1,-8.3,2.5,0.0
C=CCNC(=S)NNC(=O)c1ccc(OCCC)cc1,4.9,-0.3,-1.5,-0.3,-0.3
O=C(Nc1ccc(-c2nc3ccccc3s2)c(OC(=O)c2ccccc2)c1)c1ccccc1,0.8,19.1,-7.8,3.9,0.2
CN(CC(=O)Nc1cccc(F)c1)C(=O)c1csc2c1CCCC2,-2.7,0.2,-10.6,33.0*,-0.2
COC(/C=C/Nc1ccc(OC)cc1)=C(C#N)C#N,-10.2,-2.0,-2.8,1.0,1.3
O=C(NC1CC1)C1CCN(C2CCN(C(=O)Cc3ccc4c(c3)OCO4)CC2)CC1,1.5,-0.9,-3.8,2.8,0.2
COc1ccc(S(=O)(=O)n2nc(-c3ccco3)nc2NCc2ccc(OC)c(OC)c2)cc1,-6.0,4.8,0.7,2.6,-2.1
O=[N+]([O-])c1cc(C(F)(F)F)cc([N+](=O)[O-])c1NCCNC(=S)Nc1ccc(Cl)c(Cl)c1,-31.5*,-2.6,0.3,11.2,0.7
CCCCNC(=O)COC(=O)c1cc(Br)ccc1Cl,-30.7*,-2.1,-11.5,0.8,-1.9
COc1ccccc1NC(=O)c1cccc(S(=O)(=O)N2CCCCCC2)c1,-2.6,-2.1,-2.0,0.2,-0.2
CC(=O)c1c(C)[nH]c(C(=O)Nc2cccc(C(F)(F)F)c2)c1C,-33.5*,-10.6,-10.5,14.1,0.4
CCCOc1ccc(C(=O)NC(=S)NNC(=O)c2c(-c3ccccc3)noc2C)cc1,121.3,-7.4,18.8,207.3*,47.9*
Cc1ccc(OCc2nnc(SCC(=O)N3c4ccccc4Sc4ccc(Cl)cc43)o2)cc1,-32.2*,3.3,2.2,0.7,0.3
CCn1cc(Cl)c(C(=O)Nc2cccc(C(F)(F)F)c2)n1,-35.8*,5.0,-0.4,1.3,-0.9

# Bioassay records: PubChem, National Center for Advancing Translational Sciences (NCATS)
